For assay [1], the target named is Glutathione peroxidase 1 (Homo sapiens) (UniProt P07203). Description: Primary qHTS Assay for Inhibitors of Recombinant Selenoprotein Glutathione Peroxidase 1 (GPX1) (AID 1845191). For activity, negative = inhibition: % is set by controls: 0 for no effect and ±100 for the full control effect. Note: nearly all actives have a fitted effect of over 65% in size. The gist of the method:
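GR-coupled readout: NADPH consumption tracked by fluorescence, ex 340/em 450 nm, at t=0 and after 15 min at RT. Final mix 10 nM GPX1, 1 mM GSH, 0.5 mM CHP, 0.5 mM NADPH, 100 nM GR, 0.01% BSA, following 30 min enzyme–compound preincubation.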

For assay [2], the target named is Phospholipid hydroperoxide glutathione peroxidase GPX4 (Homo sapiens) (UniProt P36969). The experiment in a line: Primary qHTS Assay for Inhibitors of Recombinant Selenoprotein Glutathione Peroxidase 4 (GPX4) (AID 1845192). For activity change, negative = inhibition: series mostly up to about 50 µM; % is set by controls: 0 for no effect and ±100 for the full control effect. Note: nearly all actives have a fitted effect of over 65% in size. The essentials:
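Steps: GPX4 plus compound, 30 min RT; add GR/GSH/NADPH master mix; start with cumene hydroperoxide; read 340/450 nm fluorescence at 0 and 15 min. Finals were 200 nM GPX4, 1 mM GSH, 0.5 mM CHP, 0.5 mM NADPH, 100 nM GR.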

The target in assay [3] is Luciferin 4-monooxygenase (Photinus pyralis) (UniProt P08659). The experiment in a line: Primary firefly luciferase (FLuc) qHTS assay for identification of artifact compounds. (AID 1845220).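 For activity change, negative = inhibition: series mostly up to about 54 µM; plate controls were DMSO vehicle for no effect and no enzyme for full effect.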 Note: nearly all actives have a fitted effect of over 60% in size. The gist of the method:
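Titrated compounds were incubated 15 min at RT, protected from light, with luciferin and ATP at 10 uM; reaction started with 10 nM FLuc, luminescence imaged at 5 min, and concentration-response fitted by Hill equation.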

Assay [4] in a line: Primary fluorescence-based thiol-reactive (MSTI) qHTS assay for identification of artifact compounds. (AID 1845221).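 For activity change, negative = thiol reactive: series mostly up to about 54 µM; thiol-reactive compounds lower the probe fluorescence signal.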 Note: nearly all actives have a fitted effect of over 65% in size. The essentials: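 qHTS titration of compound; 4 uM MSTI, PBS pH 7.4, 2% DMSO; 1 h RT, dark; fluorescence 525/598 nm; normalized to Acetyl-MSTI and MSTI; 4-parameter Hill fit.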
Assay [5] concerns Nanoluciferase (engineered Oplophorus gracilirostris luciferase). Description: Primary Nanoluciferase (NLuc) qHTS assay for identification of artifact compounds. (AID 1845222).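 For activity, negative = inhibition: NLuc secreted into diluted conditioned medium of S16 cells; series mostly up to about 54 µM; 0% = DMSO and -100% = no enzyme.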 The essentials:
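qHTS format, against NLuc in S16 cell-conditioned medium. Nano-Glo substrate 1:100 was added after 15 min at room temperature. Luminescence was taken after a further 5 min.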

Unmarked numbers belong to inactive results. Inconclusive results are not listed. Activity calls are given as the source filed them. Calls come from the whole dose curve; as a rule, active = well fitted curve in the direction sought with a large enough effect; inconclusive = small, poorly fitted or top-dose-only effect, or another doubt; inactive = no such curve, though single readings can be large; an effect the other way counts as inactive or inconclusive.
Potency is the fitted concentration of half-maximal effect.

Chain of Phospholipid hydroperoxide glutathione peroxidase GPX4 (Homo sapiens) (P36969 whole entry, looked up): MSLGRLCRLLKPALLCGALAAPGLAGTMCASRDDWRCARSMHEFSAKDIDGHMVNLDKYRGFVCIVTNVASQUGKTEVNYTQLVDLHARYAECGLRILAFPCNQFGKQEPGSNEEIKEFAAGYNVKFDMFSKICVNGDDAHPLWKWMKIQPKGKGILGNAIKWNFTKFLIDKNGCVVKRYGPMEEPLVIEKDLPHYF
Chain of Glutathione peroxidase 1 (Homo sapiens) (P07203 whole entry, looked up): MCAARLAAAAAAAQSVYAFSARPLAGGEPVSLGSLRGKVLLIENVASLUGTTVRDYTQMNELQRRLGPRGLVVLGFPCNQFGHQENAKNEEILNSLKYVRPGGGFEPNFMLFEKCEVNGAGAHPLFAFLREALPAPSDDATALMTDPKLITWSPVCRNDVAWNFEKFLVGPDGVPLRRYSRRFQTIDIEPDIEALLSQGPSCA

Turning to `CC(C)c1cc(-c2ccc(F)c3ccccc23)nc(N)n1`, the Potency entry in assay [1], in assay [2], in assay [3], in assay [4] and in assay [5] was “inactive” each time.
Turning to `O=C(COc1ccc2ccccc2c1Br)Nc1cccnc1`, the Potency entry in assay [1], in assay [2], in assay [4] and in assay [5] was “inactive” in each case. Besides, in assay [3], the Potency is 6.01 µM (active).
For `Cc1nc(C#Cc2ccnc(Cl)c2)c(C)n1-c1ccc(F)cc1`, the Potency entry in assay [1], in assay [2], in assay [3], in assay [4] and in assay [5] was “inactive” throughout.
Regarding `CC(=O)O[C@@H]1C[C@@]23C[C@@]24CC[C@H](O[C@@H]2OC[C@H](O)[C@H](O)[C@H]2O)C(C)(C)[C@@H]4CC[C@H]3[C@]2(C)[C@@H](O)C34O[C@H](C[C@@H](C)[C@@H]3[C@@]12C)[C@@H](C(C)(C)O)O4`, the Potency entry in assay [1], in assay [2], in assay [3], in assay [4] and in assay [5] was “inactive” throughout.
Take `C=C1C(=O)OC2CC(C)C(CCC(C)=O)=CCC12` (stereo not given): the Potency entry in assay [1], in assay [2], in assay [3], in assay [4] and in assay [5] was “inactive” each time.
Consider `C=C1CC[C@@H]2[C@](C)(CO)[C@H](O)CC[C@@]2(C)[C@@H]1/C=C/C1=CCOC1=O`, for which the Potency result in assay [1], in assay [2], in assay [3], in assay [4] and in assay [5] was “inactive” each time.
For the compound `CCCOc1ccc(CCc2nc3cc(-c4c(C)noc4C)ccc3n2CCN2CCOCC2)cc1`, the Potency entry in assay [1], in assay [2], in assay [3], in assay [4] and in assay [5] was “inactive” in each case.
For `O=C(Nc1ccc2[nH]c(=O)oc2c1)C(=O)N1CCC(Cc2ccc(F)cc2)CC1`, the Potency result in assay [1], in assay [2], in assay [3], in assay [4] and in assay [5] was “inactive” each time.
Take `C#CCOc1ccc2c(c1)c(-c1ccc(C(C)C)cc1)nc(=O)n2C(C)C`: the Potency result in assay [1], in assay [2], in assay [3], in assay [4] and in assay [5] was “inactive” in each case.
Take `C/C=C(\C)C(=O)OC1C[C@@]2(COC(C)=O)O[C@H]2/C=C\[C@@]2(C)O[C@@H]2[C@H]2OC(=O)C(COC(C)=O)=C12` (stereo not given in full): the Potency result in assay [1], in assay [2], in assay [3] and in assay [5] was “inactive” in each case. The Potency in assay [4] was 13 µM (active).
Take `Cn1nc(-c2ccc(C(F)(F)F)cc2)nc2c(=O)n(C)c(=O)nc1-2`: the Potency in assay [1] is 25.5 µM (active); in assay [2] it was 22.7 µM (active); in assay [3], 6.01 µM (active); in assay [4], 2.67 µM (active); in assay [5], 3.01 µM (active).
Take `C=C1C(=O)OC2C1CCC1(C)C(O)CCC(=C)C21` (stereo not given): the Potency result in assay [1], in assay [2], in assay [3] and in assay [5] was “inactive” throughout. For the same compound, in assay [4], the Potency was 11.9 µM (active).
Regarding `C[C@@H]1CCCN1CCc1cc2cc(-c3ccc(C#N)cc3)ccc2o1`, the Potency entry in assay [1], in assay [2], in assay [3], in assay [4] and in assay [5] was “inactive” throughout.
Regarding `CCCc1cc2c(N3CCN(C4=NCC(C)(C)S4)CC3)ncnc2s1`, the Potency result in assay [1], in assay [2], in assay [3], in assay [4] and in assay [5] was “inactive” in each case.
For the compound `CN(C)CC#CCCC(=O)C(O)(c1ccccc1)C1CCC1` (stereo not given), the Potency entry in assay [1], in assay [2], in assay [3], in assay [4] and in assay [5] was “inactive” in each case.
Take `C[C@H](CN(C)C)Oc1nc(Nc2cc3cccc(Cl)c3cn2)cnc1C#N`: the Potency result in assay [1], in assay [2], in assay [3], in assay [4] and in assay [5] was “inactive” throughout.
As to `Cn1cc(-c2ccc(S(=O)(=O)n3ccc(/C=C/C(=O)Nc4ccccc4N)c3)cc2)cn1`, the Potency entry in assay [1], in assay [2], in assay [3], in assay [4] and in assay [5] was “inactive” throughout.
As for `C=C1C(=O)OC2C3=C(C)C(=O)CC3C(C)CC(O)C12` (stereo not given), the Potency result in assay [1], in assay [2], in assay [3] and in assay [5] was “inactive” each time. Also, the Potency in assay [4] is 11.9 µM (active).
Regarding `COc1cccc(OCCCN)c1-c1cc(Nc2cnc(C#N)cn2)n[nH]1`, the Potency result in assay [1], in assay [2], in assay [3], in assay [4] and in assay [5] was “inactive” each time.
Turning to `CN(C)CCN(Cc1ccc(-c2ccc(CNCCc3ccccc3)cc2)cc1)C(=O)CCC1CCCC1`, the Potency entry in assay [1], in assay [2], in assay [3], in assay [4] and in assay [5] was “inactive” in each case.
For `CC(=O)O[C@H]1CC(C)(C)CC2[C@]13CO[C@@]21CCC2[C@@]4(C)CC[C@H](O[C@@H]5OC[C@H](O[C@@H]6O[C@H](CO)[C@@H](O)[C@H](O)[C@H]6O[C@@H]6OC[C@@H](O[C@@H]7O[C@H](CO)[C@@H](O)[C@H](O)[C@H]7O)[C@H](O)[C@H]6O)[C@H](O)[C@H]5O[C@@H]5O[C@H](CO)[C@@H](O)[C@H](O)[C@H]5O)[C@@](C)(CO)C4CC[C@@]2(C)[C@]1(C)C[C@H]3O` (stereo not given in full), the results for the activity, negative = inhibition in assay [1] and in assay [5] were 2.15% [at 9.52 µM] and 2.8% [at 11.6 µM], respectively. Further, the activity change, negative = inhibition in assay [2] was 4.48% [at 9.73 µM]; in assay [3] it was 3.87% [at 11.6 µM]. Also, the activity change, negative = thiol reactive in assay [4] is 133% [at 11.5 µM].
For the compound `COc1ccccc1OCCNCC(O)CCOc1cccc2[nH]c3ccccc3c12` (stereo not given), the Potency result in assay [1], in assay [2], in assay [3], in assay [4] and in assay [5] was “inactive” throughout.
Turning to `COC(=O)CC[C@@H](C)C1CCC2C3CCC4C[C@H](OC(C)=O)CCC4(C)C3C[C@H](O)C21C` (stereo not given in full), the Potency result in assay [1], in assay [2], in assay [3], in assay [4] and in assay [5] was “inactive” each time.
